Source: PubChem
Efflux pump mplx – inhibitors of Candida antifungal efflux pumps expressed in yeast. inhibition, % at 10 µM. actives 0.44% (n = 330,000). S. cerevisiae Candida pump triplex, Nile Red efflux;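 active = plate passing quality check with inhibition over a set limit, or well fluorescence over plate mean plus 4 SD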;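 also: Nile Red retained in pooled yeast measured as flow cytometry median fluorescence; 0% = buffer negative control and 100% = Enniatin B positive control; higher means more Nile Red kept so more efflux inhibition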
SKN-1 block – inhibitors of C. elegans SKN-1; C. elegans VP596 Pgst-4::GFP/RFP ratio, acrylamide-induced, 24 h; inhibition, % at 21.8 µM; actives 0.49% (n = 360,000);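 active = interference check ratio from 0.5 to 1.5 plus GFP to RFP signal ratio inhibition reaching or exceeding a fixed threshold, cut at about 30% in these data, passing the limit was not always enough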
SUMO Mot1 rescue – blocks SUMOylation pathway, rescuing yeast Mot1-301 growth; AID 2716; S. cerevisiae Mot1-301 growth rescue, ATP luminescence, 38.5C; percent above DMSO median, 100 means doubled; growth rescue, % at 18.8 µM; actives 1% (n = 320,000);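 active = every valid replicate shows activation above 250% relative to neutral control wells; inactive = the rest, any valid replicate at or below 250%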;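 also: OY570 slx delta 5 strain wells were the positive control but not used for scaling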
sPLA2-III inh – Inhibits HGIII-sPLA2 liposome hydrolysis, primary screen | Q9NZ20 | QFRET BODIPY PC-A2 liposome hydrolysis, fluorescence | actives 0.56% (n = 370,000) | inhibition, % at 12.2 µM;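 active = inhibition above mean plus 3 SD of compounds lying within the high and low control bounds, cut at about 19% in these data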;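 also: 0% = median of test compound wells and 100% = no enzyme DMSO wells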
Target sequence (Q9NZ20 whole entry, looked up): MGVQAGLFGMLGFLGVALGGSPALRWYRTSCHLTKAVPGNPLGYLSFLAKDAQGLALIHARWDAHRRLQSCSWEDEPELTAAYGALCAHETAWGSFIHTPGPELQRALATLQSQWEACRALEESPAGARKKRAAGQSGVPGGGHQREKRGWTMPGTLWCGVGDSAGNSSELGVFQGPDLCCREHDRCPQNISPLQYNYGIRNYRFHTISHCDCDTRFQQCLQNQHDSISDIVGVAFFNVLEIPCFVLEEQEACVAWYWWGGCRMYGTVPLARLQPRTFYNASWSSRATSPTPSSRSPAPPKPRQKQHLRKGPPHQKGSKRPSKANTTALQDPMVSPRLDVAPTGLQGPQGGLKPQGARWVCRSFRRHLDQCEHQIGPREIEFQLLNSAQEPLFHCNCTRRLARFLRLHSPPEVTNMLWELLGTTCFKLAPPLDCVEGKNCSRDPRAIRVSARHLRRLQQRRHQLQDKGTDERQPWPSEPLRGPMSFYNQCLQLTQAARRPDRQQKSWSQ
An asterisk follows results filed as active; x = no result shown; ! = repeats disagree. Sampled rows, rich in hits. Any-hit rate of the full collection: about 2.2%.

SMILES	Efflux pump mplx	SKN-1 block	SUMO Mot1 rescue	sPLA2-III inh
CCN1/C(=C(\O)c2ccccc2)C(=O)c2ccccc2S1(=O)=O	0	44*	-7	-1
C[C@@H]1COc2cccc(N3CCSCC3)c2S(=O)(=O)N1C	x	x	x	2
CC(C)OCCCn1c(=S)[nH]c2cc3c(cc2c1=O)OCO3	0	39*	3	10
Cc1onc(-c2c(F)cccc2Cl)c1C(=O)Nc1cccc(S(=O)(=O)NCc2ccco2)c1	0	7	-11	-27
CCCCn1c(NS(=O)(=O)c2ccccc2)c(S(=O)(=O)c2ccc(C)cc2)c2nc3ccccc3nc21	0	-3	3	27*
COC(=O)N1C[C@@H]2Oc3nccnc3O[C@@H]2C[C@@H]1c1ccccc1Br	x	x	x	8
CCn1cc(C(=O)N[C@H](C)c2ccccc2)c(=O)c2cc(F)c(N3CCN(C)CC3)cc21	0	5	815*	-5
CCN(CC)c1ccc(C=C2C(=O)OC(C)(C(C)(C)C)OC2=O)cc1 (centres undefined)	0	31	0	2
CCc1c(-c2ccccc2F)ncn1CCc1ccccc1OC	x	x	x	0
O=C(NC1CCN(Cc2ccccc2)CC1)C1COc2ccccc2O1 (centres undefined)	0	13	273*	-6
CCCCCC(=O)Nc1ccc(C(=O)COC(=O)c2ccccn2)cc1	0	-2	-17	-2
OC(c1ccccc1)(c1ccccc1)C1CCN(CCCOc2ccc(-c3ccc(F)cc3F)cc2)CC1	x	x	x	0
O=C(CCNS(=O)(=O)c1ccc(Cl)cc1)N1CCN(c2ccccn2)CC1	0	-9	269*	-2
Nc1ccc(C(=O)N2CCN(S(=O)(=O)c3ccc4c(c3)OCCO4)CC2)cc1[N+](=O)[O-]	0	15	185	-8
CCOc1ccc2nc(N3CCC(C(=O)NC4CCCCC4)CC3)sc2c1	0	-6	344*	0
COc1cccc(/C=N/Nc2nc(-c3cccnc3)nc3ccccc23)c1	0	11	314*	9
COc1ccc(/C=N\NC(=O)c2sccc2C)cc1Cn1nc(C)cc1C	0	5	2	-3
OC(c1ccccc1)(c1ccccc1)C1CCN(CCCNc2ccc(C(F)(F)F)cc2)CC1	x	x	x	-9
Cc1cc(F)ccc1S(=O)(=O)N1CCCOC1CNC(=O)C(=O)NCc1ccc2c(c1)OCO2 (centres undefined)	0	37*	7	-5
CC(C)n1nnnc1SCC(=O)N1CCN(Cc2ccc3c(c2)OCCO3)CC1	0	8	0	11
O=C(Cc1ccccc1)N/N=C/c1cccnc1	0	5	313*	0
O=C(Nc1cccc(-c2cccc(F)c2)c1)C1CCN(CC2CCOC2)CC1 (centres undefined)	0	-4	270*	-2
O=C(NCc1cccnc1)c1cc(C2CCCCN2S(=O)(=O)c2cccc3cccnc23)on1 (centres undefined)	x	-11	x	1
O=C(Cc1ccc(Cl)cc1)NNC1CC(=O)N(c2ccc3ccccc3c2)C1=O (centres undefined)	0	7	289*	-20
COc1ccc(S(=O)(=O)N2CCCc3nc(-c4ccc(Br)cc4)ccc32)cc1	x	x	x	-6
SMILES	Efflux pump mplx	SKN-1 block	SUMO Mot1 rescue	sPLA2-III inh
Cc1ccccc1NC(=O)c1cccc(N2C(=O)C3C4CCC(C4)C3C2=O)c1 (centres undefined)	0	10	3	6
O=C(NCC(=O)N1CCCC(C(F)(F)F)C1)c1cccs1 (centres undefined)	x	17	x	6
CC(c1nnnn1C1CCCCC1)N(Cc1ccccc1)Cc1cccnc1 (centres undefined)	0	-20	278*	-17
CCc1ccc(NCc2ccc(OC)c(Cn3ccnc3)c2)cc1	0	-15	341*	-39
O=C(CN1C(=O)NC2(CCCC2)C1=O)NNC(=O)c1ccccc1	0	9	1	2
CC(C)(C)NC(=O)CN(C(=O)CCN1CCCc2ccccc21)C(C)(C)C	0	40*	6	11
Cc1nn(-c2ccccc2)c2c1C(c1ccc(Cl)cc1)N(c1ccccc1)C(=O)N2 (centres undefined)	0	-8	-1	9
CCCCCCCCN1C(=O)[C@@H](CC(=O)NCc2ccc(OC)c(OC)c2)C[C@@]2(C(=O)OC)C1=C[C@H](C1CCCC1)O[C@@H]2C	x	x	x	-13
CN1/C(=C/C(=O)CSc2ccccc2C(=O)O)C(C)(C)c2ccccc21	0	36*	-1	4
CN1CCN(S(=O)(=O)Cc2ccc(Cl)cc2)CC1	0	12	6	6
